# From PubChem
# MEKK2mut PB1 HTS – signal of MEK5 binding to mutant human MEKK2 PB1 domain | bead flow cytometry, Alexa488-MEK5 binding to MEKK2 mutant | percent response, % at 10 µM | 290,000 compounds, 0.35% hits | AID 1530; in the data active = percent response above about 24%, passing the limit was not always enough
# MEKK3 PB1 HTS – raises or lowers MEK5 binding to the human MEKK3 PB1 domain; bead-based flow cytometry, Alexa488-MEK5 binding to MEKK3; actives lie on both sides; 0 = blocked by unlabeled MEK5, 100 = vehicle; 290,000 compounds, 1.4% hits; AID 1529; Q99759; binding response (% of control), % at 10 µM;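 active = binding response more than 3 SD above or below the average of its plate-row segment, actives on both sides; inconclusive = wells at one plate position flagged as instrument error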;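 note: Alexa488 bead fluorescence after subtracting the streptavidin-only scavenger bead signal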
# MEKK2wt PB1 HTS – raises or lowers MEK5 binding to wildtype human MEKK2 PB1 domain; 290,000 compounds, 1.1% hits; Q9Y2U5; binding response (% of control), % at 10 µM; AID 1531; bead flow cytometry, Alexa488-MEK5 binding to MEKK2 WT; actives lie on both sides; in the data active = binding response below about 67% or above about 130%; inconclusive = no clear call, values can overlap the other calls; inactive = in between
# UBC13 polyUb – human UBC13 polyubiquitination inhibition | 330,000 compounds, 0.47% hits | AID 485273 | P61088 | inhibition, % at 20 µM | UBC13 polyubiquitin chain formation, TR-FRET; in the data active = inhibition above about 45%, passing the limit was not always enough; inconclusive = no clear call, values can overlap the other calls
# Target sequence (P61088 whole entry, looked up): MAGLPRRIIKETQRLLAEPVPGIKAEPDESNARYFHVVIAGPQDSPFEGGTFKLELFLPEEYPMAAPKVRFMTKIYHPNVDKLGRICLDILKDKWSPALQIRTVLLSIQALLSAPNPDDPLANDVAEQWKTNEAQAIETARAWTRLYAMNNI
# MEKK2wt confirm – raises or lowers MEK5 binding to wildtype human MEKK2, retest; shares compounds with MEKK3 PB1 HTS; bead flow cytometry, Alexa488-MEK5 binding to MEKK2 WT; actives lie on both sides; binding response (% of control), % at 10 µM; 5,900 compounds, 2.4% hits; AID 1892; in the data active = binding response below about 16% or above about 210%; inactive = in between
# MEKK2mut confirm – signal of MEK5 binding to mutant human MEKK2, retest | AID 1893 | 5,900 compounds, 2% hits | shares compounds with MEKK3 PB1 HTS | bead flow cytometry, Alexa488-MEK5 binding to MEKK2 mutant | percent response, % at 10 µM; in the data active = percent response mostly above about 71%, no sharp cut-off; inactive = mostly below about 38%;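 note: higher means compound restores mutant binding toward wildtype level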
# MEKK3 confirm – MEKK3-MEK5 PB1 inhibition, single concentration confirmation | bead flow cytometry, Alexa488-MEK5 binding to MEKK3; hits give low values | binding response (% of control), % at 10 µM | 5,900 compounds, 1.8% hits | shares compounds with MEKK3 PB1 HTS;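 active = binding response below 72% of control, or above a set upper limit, though filed actives all read lower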;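 note: lower values mean stronger disruption of MEK5 binding to MEKK3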
# Hits are given with their value; – = inactive; ? = inconclusive; · = no result given; [ ] = dose if it differs, or a comment. Compounds with a hit are over-represented: about 2.3% of the library has one in this group of screens.
SMILES,MEKK2mut PB1 HTS,MEKK3 PB1 HTS,MEKK2wt PB1 HTS,UBC13 polyUb,MEKK2wt confirm,MEKK2mut confirm,MEKK3 confirm
O=C(c1cccs1)c1ccc(-c2cccs2)s1,–,–,61.0[inhibitor],?,–,–,–
O=C(NNC(=O)c1ccc(NC(=O)c2ccccc2)cc1)c1ccccc1,–,–,–,–,·,·,·
CN1CCC/C1=C/C=C1\SC(=S)NC1=O,–,151.0,–,·,–,–,–
c1ccc(SCc2nc3ccccc3[nH]2)cc1,–,–,–,–,·,·,·
COc1ccc(C2NN=C(c3c[nH]c4ccccc34)C2O)cc1 (configuration not stated),213.0,–,55.0,–,–,–,–
O=C(NCCO)c1cc2c([nH]c3ccccc32)c(-c2ccccc2)n1,–,–,–,–,·,·,·
CN(C)CCN1C(=O)c2oc3ccc(Cl)cc3c(=O)c2C1c1cccc(Br)c1 (configuration not stated),–,129.0,139.0,–,–,–,–
Cc1cccc(C)c1NC(=O)C(C)Sc1n[nH]c(-c2ccncc2)n1 (configuration not stated),–,–,–,–,·,·,·
CC/C(=C\c1oc2cc3ccccc3cc2[n+]1CC)Nc1ccccc1,464,135,389,–,–,-88[inhibitor],–
COc1cc(/C=C2\SC(=S)N(C(C(=O)O)c3ccccc3)C2=O)cc(OC)c1OC (configuration not stated),–,–,–,–,·,·,·
O=C(Nc1ccc(Br)cc1)c1cccc(S(=O)(=O)Nc2ccccn2)c1,–,–,–,–,·,·,·
O=C(Nc1ccc(Cl)c(C(F)(F)F)c1)c1ccncc1,–,2.0[inhibitor],5.0[inhibitor],–,–,–,–
Cc1ccc(N2CCN(C3=NC(=O)/C(=C\c4cn[nH]c4-c4ccccc4)S3)CC2)cc1,–,135.0,–,–,–,–,–
COC(=O)N1N=C(c2ccccc2)CC1(O)C(F)(F)F (configuration not stated),–,0.0[inhibitor],-5.0[inhibitor],–,–,–,–
CCC(CC)C(=O)N1CC(=O)Nc2ccc(F)cc2C1c1ccccc1 (configuration not stated),–,–,–,–,·,·,·
Cc1ccc(S(=O)(=O)Oc2ccc3ccc(O)cc3c2)cc1,–,–,–,–,·,·,·
O=C(CSc1ccc2nnc(-c3ccc(F)cc3)n2n1)N1CCCc2ccccc21,–,134,–,–,–,–,–
COc1ccc(C(N)=O)c(OCC(=O)Nc2cc(C)on2)c1,·,·,·,–,·,·,·
CCN(CC)c1ccc(/C=N/NC(=O)c2nnn(-c3nonc3N)c2C(C)C)c(O)c1,–,2.0[inhibitor],1.0[inhibitor],–,–,–,–
CC1=CS(=O)(=O)CC1Sc1ncn[nH]1 (configuration not stated),–,64[inhibitor],–,–,–,–,–
CCOc1ncccc1C(=O)Nc1cc(S(=O)(=O)N2CCCCCC2)ccc1OC,·,·,·,–,·,·,·
NNc1nc(-c2ccccc2)nc2sc3c(c12)CCCC3,–,142.0,–,–,–,–,–
O=C1CCN(C(=O)Nc2ccccc2Cl)N1,–,48.0[inhibitor],–,–,–,–,–
CC[C@@]1(C(=O)OC)N[C@H](CN(C)S(=O)(=O)c2ccc(OC(F)(F)F)cc2)[C@@H]2C(=O)N(C)C(=O)[C@@H]21,·,·,·,–,·,·,·
CCOc1ccc(S(=O)(=O)Oc2ccc3ccccc3c2)cc1,–,148,–,–,–,–,–
SMILES,MEKK2mut PB1 HTS,MEKK3 PB1 HTS,MEKK2wt PB1 HTS,UBC13 polyUb,MEKK2wt confirm,MEKK2mut confirm,MEKK3 confirm
CCOCCCn1c(=S)[nH]c2cc(C(=O)NCC(OC)OC)ccc2c1=O,–,–,–,–,·,·,·
Cc1nc(NC(=O)c2ccccc2)sc1-c1csc(NCc2ccccc2)n1,–,–,–,–,·,·,·
Cc1cccc(C(C)(C)C)c1OCCn1ccnc1,–,-1.0[inhibitor],-1.0[inhibitor],–,–,–,–
Cc1cc(Cl)ccc1N(CC(=O)N=Nc1c(O)[nH]c2ccccc12)S(C)(=O)=O,–,–,–,–,·,·,·
O=C(C1CCCN(CCCc2ccccc2)C1)N1CCCCC1 (configuration not stated),–,–,–,–,·,·,·
O=C(NNC(=S)Nc1cccc(C(F)(F)F)c1)c1ccc(Cl)cc1Cl,–,162.0,–,–,–,–,–
O=C(COc1cc(F)ccc1[N+](=O)[O-])N1N=C(c2cccs2)CC1c1ccco1 (configuration not stated),·,·,·,–,·,·,·
O=C(Nc1ccc2nc3n(c(=O)c2c1)CCCC3)c1cccc([N+](=O)[O-])c1,–,139,–,–,–,–,–
Cc1ccc(NC(=O)CN2C(=O)N/C(=C/c3ccc(C)o3)C2=O)cc1,–,–,–,–,·,·,·
CN(C)CCn1nnc2c(=O)oc3ccccc3c21,–,56[inhibitor],·,–,–,–,–
Cc1ccc(-c2nc(C(=O)NCCCN(C)C)cc3c2[nH]c2ccccc23)cc1,–,–,146.0,–,–,–,–
COc1cccc(OCc2cc(C(=O)NCCN3CCCCC3CO)no2)c1 (configuration not stated),–,–,–,–,·,·,·
CCOc1ccc(CN(C)C(=O)[C@H](Cc2ccccc2)NC(=O)OCc2ccccc2)cc1OC,–,–,–,–,·,·,·
O=C(CCSCc1ccccc1Cl)NC1CCCC1,–,2.0[inhibitor],2.0[inhibitor],–,–,–,–
c1csc(-c2cn3ccc4ccccc4c3n2)c1,–,6.0[inhibitor],7.0[inhibitor],–,–,–,–
O=c1c(-c2ccco2)[n+]([O-])c2ccccc2n1OCc1ccccc1[N+](=O)[O-],–,–,–,–,·,·,·
O=C(c1cc2cc(Cl)ccc2[nH]1)N1CCN(c2ccccn2)CC1,–,–,–,–,·,·,·
COc1ccc(S(=O)(=O)NCC2CCCN(Cc3cccnc3)C2)cc1 (configuration not stated),–,–,56.0[inhibitor],–,–,–,–
COC(=O)n1ccc(C(=O)Nc2ccccc2F)n1,–,3.0[inhibitor],3.0[inhibitor],–,–,–,–
Cc1cccc2sc(N(CCCN(C)C)C(=O)COc3ccc(Cl)cc3)nc12,53,–,191,–,–,–,–
O=C(NCC(c1ccc(F)cc1)N1CCOCC1)c1cccc(Br)c1 (configuration not stated),–,–,–,–,·,·,·
Cc1ccccc1NC(=O)c1nc2nccc(C)n2n1,–,69[inhibitor],–,–,–,–,–
O=C(O)CCNC(=O)/C(=C\C=C\c1ccccc1)NC(=O)c1ccccc1,–,134,–,–,–,–,–
